Our source for the binding signal values is PMC7862700, “An all-to-all approach to the identification of sequence-specific readers for epigenetic DNA modifications on cytosine”.

What all share (assay): DAPPL (digital affinity profiling via proximity ligation, sequencing); 10 mM Tris-HCl pH 7.5, 50 mM NaCl, 1 mM DTT, 4% glycerol, room temperature, 30 min; GST-TFs on glutathione beads, 16-mer random dsDNA library, 0.1% formaldehyde crosslink after washing; high values mean tight binding
Conditions in all cases: protein: recombinant; tags: N-terminal GST; dsDNA, one strand shown

Assay [1] addresses T1, ERF (Homo sapiens, UniProt P50548 1-548).
T1 sequence: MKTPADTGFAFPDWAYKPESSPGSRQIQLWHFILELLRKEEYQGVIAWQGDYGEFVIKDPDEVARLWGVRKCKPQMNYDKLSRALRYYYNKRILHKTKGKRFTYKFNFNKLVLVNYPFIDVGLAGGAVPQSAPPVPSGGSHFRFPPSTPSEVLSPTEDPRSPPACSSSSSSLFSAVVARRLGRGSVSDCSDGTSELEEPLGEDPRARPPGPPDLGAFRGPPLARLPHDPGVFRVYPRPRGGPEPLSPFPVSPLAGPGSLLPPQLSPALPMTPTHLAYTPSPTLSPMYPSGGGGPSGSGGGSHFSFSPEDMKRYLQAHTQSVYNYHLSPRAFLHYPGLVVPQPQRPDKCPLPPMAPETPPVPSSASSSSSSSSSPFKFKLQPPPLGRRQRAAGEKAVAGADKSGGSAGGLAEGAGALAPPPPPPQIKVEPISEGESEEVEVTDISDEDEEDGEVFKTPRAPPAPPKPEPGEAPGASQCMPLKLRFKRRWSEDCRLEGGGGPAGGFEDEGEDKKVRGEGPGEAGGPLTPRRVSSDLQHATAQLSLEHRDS
The essentials: (§1)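 Pools of DNA-barcoded human transcription factors, expressed in yeast as GST fusions on glutathione beads and combined with a tag-only sample, were incubated with 200 nmole of a 16-mer random double-stranded DNA library. Incubation took 30 min at room temperature in Tris/NaCl/DTT/glycerol buffer and was followed by washing, 0.1% formaldehyde crosslinking, proximity ligation (BsaI/T4 ligase, 1 h, 37 °C), PCR amplification and sequencing on an Illumina NextSeq500. Binding signal is the ratio of a hexamer's read frequency for a factor to its frequency for the tag-only sample.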

Assay [2] addresses T2, ETV3L (Homo sapiens, UniProt Q6ZN32 1-361).
T2 sequence: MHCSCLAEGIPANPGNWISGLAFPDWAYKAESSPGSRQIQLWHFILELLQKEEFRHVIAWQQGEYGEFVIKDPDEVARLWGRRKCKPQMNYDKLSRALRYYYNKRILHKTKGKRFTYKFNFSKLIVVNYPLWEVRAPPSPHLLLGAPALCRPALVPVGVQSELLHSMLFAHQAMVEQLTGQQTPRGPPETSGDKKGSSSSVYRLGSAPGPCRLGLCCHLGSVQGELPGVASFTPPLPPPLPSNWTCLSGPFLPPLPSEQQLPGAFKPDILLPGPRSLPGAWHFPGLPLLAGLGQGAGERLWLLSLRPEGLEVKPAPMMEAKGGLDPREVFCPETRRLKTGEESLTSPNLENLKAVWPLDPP
The procedure, abridged:
as §1

Assay [3] concerns the target T3, ETS2 (Homo sapiens, UniProt P15036 1-469).
T3 sequence: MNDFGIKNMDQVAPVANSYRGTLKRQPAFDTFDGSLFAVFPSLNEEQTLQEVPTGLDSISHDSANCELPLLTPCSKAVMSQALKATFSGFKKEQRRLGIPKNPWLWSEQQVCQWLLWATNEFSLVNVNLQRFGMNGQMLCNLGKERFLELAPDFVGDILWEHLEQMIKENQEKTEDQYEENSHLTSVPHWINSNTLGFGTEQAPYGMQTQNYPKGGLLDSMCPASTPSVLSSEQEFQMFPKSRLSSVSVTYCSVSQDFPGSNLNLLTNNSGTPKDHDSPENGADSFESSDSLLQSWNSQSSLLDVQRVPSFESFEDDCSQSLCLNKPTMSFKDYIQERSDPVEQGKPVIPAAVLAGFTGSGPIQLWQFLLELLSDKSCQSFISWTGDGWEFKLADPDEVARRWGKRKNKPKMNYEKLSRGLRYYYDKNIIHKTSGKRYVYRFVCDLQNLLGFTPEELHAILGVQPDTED
The procedure, abridged: as §1

Assay [4] deals with T4, SPDEF (Homo sapiens, UniProt O95238 1-335).
T4 sequence: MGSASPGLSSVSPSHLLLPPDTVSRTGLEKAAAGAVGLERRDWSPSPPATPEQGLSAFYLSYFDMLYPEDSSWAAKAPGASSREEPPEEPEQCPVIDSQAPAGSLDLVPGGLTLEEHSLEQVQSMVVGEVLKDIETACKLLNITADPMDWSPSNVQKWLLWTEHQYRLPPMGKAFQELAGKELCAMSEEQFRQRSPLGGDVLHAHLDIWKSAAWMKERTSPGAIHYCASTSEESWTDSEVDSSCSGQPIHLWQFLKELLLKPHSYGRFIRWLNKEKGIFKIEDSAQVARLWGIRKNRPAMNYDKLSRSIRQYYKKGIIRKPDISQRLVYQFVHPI
The procedure, abridged:
as §1

Assay [5] addresses T5, ETV7 (Homo sapiens, UniProt Q9Y603 1-341).
T5 sequence: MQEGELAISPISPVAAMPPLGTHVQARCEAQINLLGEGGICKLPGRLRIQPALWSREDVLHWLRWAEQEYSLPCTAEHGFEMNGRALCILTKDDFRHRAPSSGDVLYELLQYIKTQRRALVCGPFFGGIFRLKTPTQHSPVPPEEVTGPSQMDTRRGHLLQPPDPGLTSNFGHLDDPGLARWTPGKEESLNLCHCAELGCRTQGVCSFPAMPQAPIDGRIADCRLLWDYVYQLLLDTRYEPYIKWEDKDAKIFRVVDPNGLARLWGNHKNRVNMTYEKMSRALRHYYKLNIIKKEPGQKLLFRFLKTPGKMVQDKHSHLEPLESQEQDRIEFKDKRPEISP
The essentials: as §1

For assay [6], the target named is T6, ELF5 (Homo sapiens, UniProt Q9UKW6-2 1-255).
T6 sequence: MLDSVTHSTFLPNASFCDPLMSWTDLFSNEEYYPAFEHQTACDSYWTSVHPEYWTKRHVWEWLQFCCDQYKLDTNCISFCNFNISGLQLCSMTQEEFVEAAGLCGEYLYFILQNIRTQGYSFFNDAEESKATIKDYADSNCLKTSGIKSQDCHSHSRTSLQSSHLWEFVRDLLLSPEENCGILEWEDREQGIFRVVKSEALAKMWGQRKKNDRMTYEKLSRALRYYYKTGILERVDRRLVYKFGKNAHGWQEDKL
The procedure, abridged: as §1

Assay [7] deals with T7, ETV3 (Homo sapiens, UniProt P41162-2 1-143).
T7 sequence: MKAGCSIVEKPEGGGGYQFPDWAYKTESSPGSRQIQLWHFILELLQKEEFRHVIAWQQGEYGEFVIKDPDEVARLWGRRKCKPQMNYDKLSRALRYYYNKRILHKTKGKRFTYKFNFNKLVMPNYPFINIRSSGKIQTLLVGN
The procedure, abridged:
as §1

Assay [8] concerns the target ETV6 (Homo sapiens, UniProt P41212 1-452). The essentials: as §1

ETV6, sequence (P41212 whole entry): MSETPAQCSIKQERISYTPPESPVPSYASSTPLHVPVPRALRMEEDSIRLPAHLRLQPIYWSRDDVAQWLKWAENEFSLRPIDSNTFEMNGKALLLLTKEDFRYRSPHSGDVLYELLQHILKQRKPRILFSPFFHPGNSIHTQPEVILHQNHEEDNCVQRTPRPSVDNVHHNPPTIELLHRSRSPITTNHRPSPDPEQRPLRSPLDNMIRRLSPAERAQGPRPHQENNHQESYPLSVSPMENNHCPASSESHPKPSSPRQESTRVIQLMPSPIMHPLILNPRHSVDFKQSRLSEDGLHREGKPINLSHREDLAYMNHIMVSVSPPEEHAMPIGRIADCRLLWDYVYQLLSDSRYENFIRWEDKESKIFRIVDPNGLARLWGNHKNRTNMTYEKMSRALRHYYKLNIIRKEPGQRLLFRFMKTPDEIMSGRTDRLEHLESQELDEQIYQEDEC

Consider CAATCA, for which the binding signal in assay [1] is 1.19 fold enrichment (6-mer frequency, TF over GST control); in assay [2] it was 1.2 fold enrichment (6-mer frequency, TF over GST control); in assay [3], 1.13 fold enrichment (6-mer frequency, TF over GST control); in assay [4] it was 1.07 fold enrichment (6-mer frequency, TF over GST control); in assay [5] it was 1.04 fold enrichment (6-mer frequency, TF over GST control); in assay [6], 1.1 fold enrichment (6-mer frequency, TF over GST control). Further, the binding signal is 1.1 fold enrichment (6-mer frequency, TF over GST control) in assay [7] and 1.16 fold enrichment (6-mer frequency, TF over GST control) in assay [8].

For CCGCAC, the binding signal is 1.46 fold enrichment (6-mer frequency, TF over GST control) in assay [1]; 1.55 fold enrichment (6-mer frequency, TF over GST control) in assay [2]; 1.47 fold enrichment (6-mer frequency, TF over GST control) in assay [3]; 1.46 fold enrichment (6-mer frequency, TF over GST control) in assay [4]; 1.4 fold enrichment (6-mer frequency, TF over GST control) in assay [5]; 1.59 fold enrichment (6-mer frequency, TF over GST control) in assay [6]. The binding signal in assay [7] was 1.61 fold enrichment (6-mer frequency, TF over GST control); in assay [8] it was 1.56 fold enrichment (6-mer frequency, TF over GST control).

Turning to AACGAA, the binding signal in assay [1] is 1.12 fold enrichment (6-mer frequency, TF over GST control); in assay [2], 1.16 fold enrichment (6-mer frequency, TF over GST control); in assay [3], 1.18 fold enrichment (6-mer frequency, TF over GST control); in assay [4], 1.1 fold enrichment (6-mer frequency, TF over GST control); in assay [5], 1.25 fold enrichment (6-mer frequency, TF over GST control); in assay [6], 1.09 fold enrichment (6-mer frequency, TF over GST control). The binding signal in assay [7] is 1.11 fold enrichment (6-mer frequency, TF over GST control); in assay [8] it was 1.17 fold enrichment (6-mer frequency, TF over GST control).

For CGTCAA, the binding signal in assay [1] is 1.13 fold enrichment (6-mer frequency, TF over GST control); in assay [2], 1.09 fold enrichment (6-mer frequency, TF over GST control); in assay [3], 1.16 fold enrichment (6-mer frequency, TF over GST control); in assay [4], 1.15 fold enrichment (6-mer frequency, TF over GST control); in assay [5] it was 1.09 fold enrichment (6-mer frequency, TF over GST control); in assay [6], 1.08 fold enrichment (6-mer frequency, TF over GST control). Further, the binding signal in assay [7] is 1.06 fold enrichment (6-mer frequency, TF over GST control); in assay [8] it was 1.15 fold enrichment (6-mer frequency, TF over GST control).

ATTCCC: the binding signal is 1.28 fold enrichment (6-mer frequency, TF over GST control) in assay [1]; 1.53 fold enrichment (6-mer frequency, TF over GST control) in assay [2]; 1.25 fold enrichment (6-mer frequency, TF over GST control) in assay [3]; 1.37 fold enrichment (6-mer frequency, TF over GST control) in assay [4]; 1.29 fold enrichment (6-mer frequency, TF over GST control) in assay [5]; 1.5 fold enrichment (6-mer frequency, TF over GST control) in assay [6]. For the same sequence, the binding signal was 1.51 fold enrichment (6-mer frequency, TF over GST control) in assay [7] and 1.38 fold enrichment (6-mer frequency, TF over GST control) in assay [8].

As to ATACTG, the binding signal is 1.14 fold enrichment (6-mer frequency, TF over GST control) in assay [1]; 1.23 fold enrichment (6-mer frequency, TF over GST control) in assay [2]; 1.1 fold enrichment (6-mer frequency, TF over GST control) in assay [3]; 1.18 fold enrichment (6-mer frequency, TF over GST control) in assay [4]; 1.09 fold enrichment (6-mer frequency, TF over GST control) in assay [5]; 1.07 fold enrichment (6-mer frequency, TF over GST control) in assay [6]. Besides, the binding signal was 1.12 fold enrichment (6-mer frequency, TF over GST control) in assay [7] and 1.07 fold enrichment (6-mer frequency, TF over GST control) in assay [8].

On to AAAATT, for which the binding signal in assay [1] was 1.48 fold enrichment (6-mer frequency, TF over GST control); in assay [2], 1.49 fold enrichment (6-mer frequency, TF over GST control); in assay [3], 1.4 fold enrichment (6-mer frequency, TF over GST control); in assay [4], 1.26 fold enrichment (6-mer frequency, TF over GST control); in assay [5], 1.5 fold enrichment (6-mer frequency, TF over GST control); in assay [6] it was 1.29 fold enrichment (6-mer frequency, TF over GST control). Besides, the binding signal in assay [7] is 1.31 fold enrichment (6-mer frequency, TF over GST control); in assay [8], 1.33 fold enrichment (6-mer frequency, TF over GST control).

Regarding TAACGA, the binding signal in assay [1] is 1.03 fold enrichment (6-mer frequency, TF over GST control); in assay [2] it was 1.04 fold enrichment (6-mer frequency, TF over GST control); in assay [3], 1.12 fold enrichment (6-mer frequency, TF over GST control); in assay [4] it was 1.16 fold enrichment (6-mer frequency, TF over GST control); in assay [5], 1.1 fold enrichment (6-mer frequency, TF over GST control); in assay [6] it was 1.06 fold enrichment (6-mer frequency, TF over GST control). Further, the binding signal in assay [7] is 1.06 fold enrichment (6-mer frequency, TF over GST control); in assay [8] it was 1.08 fold enrichment (6-mer frequency, TF over GST control).

On to CATTCG, for which the binding signal in assay [1] was 1.21 fold enrichment (6-mer frequency, TF over GST control); in assay [2], 1.17 fold enrichment (6-mer frequency, TF over GST control); in assay [3], 1.17 fold enrichment (6-mer frequency, TF over GST control); in assay [4] it was 1.15 fold enrichment (6-mer frequency, TF over GST control); in assay [5], 1.18 fold enrichment (6-mer frequency, TF over GST control); in assay [6], 1.13 fold enrichment (6-mer frequency, TF over GST control). For the same sequence, the binding signal was 1.27 fold enrichment (6-mer frequency, TF over GST control) in assay [7] and 1.27 fold enrichment (6-mer frequency, TF over GST control) in assay [8].
